Bioassay records as filed in PubChem.
TDP1 cell CPT: qHTS for Inhibitors of human tyrosyl-DNA phosphodiesterase 1 (TDP1): qHTS in cells in presence of CPT; chicken DT40 Tdp1-/-;hTDP1 cells + 20 nM CPT, ATP luminescence, 48 h; Potency, µM (top dose mostly 46.2 µM), for inactives: at the top dose activity change, negative = growth inhibition, hits mostly inhibitors; 420,000 compounds, 12% hits; AID 686979, 2013; note: nearly all actives have a fitted effect of over 55% in size
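Chicken DT40 Tdp1-/- cells complemented with human TDP1, 400 cells/well, exposed to compounds plus 20 nM camptothecin for at least 48 h at 37 C; viability read as ATP content by CellTiter-Glo luminescence.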
TDP1 cell noCPT: qHTS for Inhibitors of human tyrosyl-DNA phosphodiesterase 1 (TDP1): qHTS in cells in absence of CPT; DT40 Tdp1-/- hTDP1 cells, no CPT, ATP luminescence, 48 h; Potency, µM (doses to about 46.2 µM), for the others: at the highest dose activity change, negative = growth inhibition, actives largely listed as inhibitors; 420,000 compounds, 15% hits; note: nearly all actives have a fitted effect of over 55% in size
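Compound effects on proliferation are scored in DT40 Tdp1-/-;hTDP1 cells in the absence of CPT. ATP levels (CellTiter-Glo luminescence) are recorded after a ≥48 hr, 37 °C incubation.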
VDR inh: Inhibitors of the vitamin D receptor (VDR): qHTS; 400,000 compounds, 0.93% hits; Vitamin D3 receptor (Homo sapiens), P11473; VDR-SRC2-3 peptide fluorescence polarization, 2 h; Potency, µM, for inactives: max response, negative = inhibition, usual class: inhibitors; AID 504847, 2011
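After 23 nl compound addition and a short centrifugation, plates sat for 2 hours at ambient temperature; polarization of fluorescence then indicated loss of VDR binding to peptide SRC2-3.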
TDP1 inh: qHTS Assay for Inhibitors of Tyrosyl-DNA Phosphodiesterase (TDP1); Tyrosyl-DNA phosphodiesterase 1 (Homo sapiens), Q9NUW8; recombinant TDP1, AlphaScreen DNA substrate cleavage; Potency, µM (top dose mostly 130 µM), without a hit: top-dose activity change, negative = inhibition, actives largely listed as inhibitors; 350,000 compounds, 0.28% hits; AID 485290, 2010; note: nearly all actives have a fitted effect of over 40% in size
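Signal: AlphaScreen proximity between streptavidin donor and anti-FITC acceptor beads on intact substrate. Reaction: Tdp1 1 nM, substrate 15 nM final, 5 min RT after 15 min compound preincubation.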
PLK1 PBD block: qHTS for Inhibitors of PLK1-PDB (polo-like kinase 1 - polo-box domain): Primary Screen | AID 720504, 2013 | 360,000 compounds, 2.8% hits | Potency, µM, for the others: max response, negative = inhibition, usual class: inhibitors | Plk1 PBD binding of FITC phosphopeptide, fluorescence polarization | Serine/threonine-protein kinase PLK1 (Homo sapiens), P53350; note: series mostly up to about 57 µM; nearly all actives have a fitted effect of over 65% in size
GCN5L2 inh: qHTS Assay for Inhibitors of GCN5L2; Histone acetyltransferase KAT2A (Homo sapiens), Q92830; GCN5L2 HAT assay, ThioGlo1 CoA-SH fluorescence; Potency, µM (doses to about 58.9 µM), for inactives: at the top dose activity change, negative = inhibition, usual class: inhibitors; 390,000 compounds, 0.21% hits; AID 504327, 2011
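Compounds, pin-transferred from DMSO stocks, meet 20nM GCN5L2 for 15 min before the reaction begins with H3(1-25) peptide (75uM) and acetyl-CoA (70uM). Thiol-reactive ThioGlo1 reports CoA release over 20 min at room temperature.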
Numbers without * were called inactive; ? = inconclusive; / = no result given; [ ] = another dose, or the depositor's remark. The list is not random: actives were taken first. Their share in the collection is about 18%. Calls come from the whole dose curve; as a rule, active = well fitted curve in the direction sought with a large enough effect; inconclusive = small, poorly fitted or top-dose-only effect, or another doubt; inactive = no such curve, though single readings can be large; an effect the other way counts as inactive or inconclusive. % is set by controls: 0 for no effect and ±100 for the full control effect; potency is the fitted concentration of half-maximal effect.

SMILES	TDP1 cell CPT	TDP1 cell noCPT	VDR inh	TDP1 inh	PLK1 PBD block	GCN5L2 inh
Cc1ccc(OCC(=O)Nc2ccccc2N2CCOCC2)c(C)c1	18µM*	?	-2%	2%	-4%	-4%
O=c1c(=O)n(-c2ccccc2)ccn1Cc1c(F)cccc1Cl	4%	-16%	11%	4%	/	-25%
Cc1noc(C)c1C(=O)OCC(=O)NCc1ccccc1	8%	-22%	2%	-1%	-7%	-10%
O=C(c1cnn2c(C(F)(F)F)cc(-c3ccc(F)cc3)nc12)N1CCc2ccccc2C1	?	21µM*	5%	2%	2%	-1%
O=C(Nc1ccccc1F)Nc1cccnc1Cl	?	?	-16%	/	-6%	/
O=C(/C=C/c1cccs1)c1cc(Cl)ccc1O	16µM*	?	?	2%	-3%	-6%
NS(=O)(=O)c1ccc(CCNc2ccnc3cc(Cl)ccc23)cc1	?	15µM*	-16%	2%	7%	-3%
CN1CCC(n2[nH]c(-c3ccccc3)c(Cc3ccccc3)c2=O)CC1	8%	?	-2%	/	?	/
CC(C)(C)CC(=O)Nc1nnc(C(F)(F)F)s1	-8%	-23%	-15%	-2%[56.1 µM]	-4%	1%
CN(CCC#N)C(=O)COC(=O)c1cccnc1Nc1ccccc1F	-19%	8%	-11%	0%	27µM*	1%
Cc1c(O)c2c(c(C(=O)/C=C/c3ccccc3)c1O)OC(C)(C)C=C2	?	11µM*	/	/	/	/
C[n+]1cccc(O)c1SCc1ccccc1	5.2µM*	4.6µM*	-30%	0%	-20%	-3%
NS(=O)(=O)c1cccc(NC(=O)CSc2nc3nc(-c4cccs4)cc(C(F)(F)F)c3c(=O)[nH]2)c1	-10%	23%	-14%	4%	34µM*	-4%
CCNc1nc(NC(C)(C)C)nc(N(CC)n2cnnc2)n1	-1%	-16%	-4%	2%	-8%	1%
Cc1noc(/C=C/c2ccco2)c1S(=O)(=O)N1CCC(C(=O)N2CCc3ccccc3C2)CC1	21µM*	18µM*	20%	6%	-7%	?
CCN1C(=O)[C@@H]2[C@@H]3CN(S(=O)(=O)c4ccc(C)cc4)[C@@H](c4ccccc4)[C@@H]3C(=O)C[C@@H]2C1=O	-9%	-15%	/	/	0%	/
O=C(NCC(c1ccco1)N1CCc2ccccc2C1)c1ccc(Br)cc1 (stereo not drawn)	?	23µM*	-8%	-4%[0.505 µM]	-3%	-9%
C[C@@H]1CN([C@H](C)CO)C(=O)c2c(c3ccccc3n2C)-c2ccccc2CO[C@H]1CN(C)C(=O)NC1CCCCC1	18µM*	26µM*	/	/	-13%	/
CO[C@@H]1COC(=O)CCC[C@@H](C)[C@H](OC)COC(=O)[C@H](Cc2ccccc2)NC(=O)C/C=C\[C@H]1C	/	/	/	6%[21 µM]	/	/
O=C(CCC1N=C2c3ccccc3N=C(SCc3ccccc3F)N2C1=O)NC1CCCCC1 (stereo not drawn)	18µM*	18µM*	-5%	-2%	/	0%
Cc1ccc2nc(N3CCN(Cc4nnnn4Cc4ccccc4)CC3)c(C#N)cc2c1	?	?	-9%	5%	-3%	-11%
Cc1noc(C)c1-c1nccc(NCc2cccs2)n1	?	?	-13%	/	/	-13%
CCN1C(C)=C(C(=O)OC(C)C)C(c2ccccc2Cl)C(C(=O)O)=C1C(=O)O (stereo not drawn)	/	/	1%	10%	/	-2%
CCc1ccccc1NC(=O)CN1C(=O)COc2ccc(S(=O)(=O)Nc3ccccc3)cc21	18µM*	26µM*	8%	0%	/	-3%
Cc1cc(OCC(=O)Nc2cc(-c3nn4c(C)nnc4s3)ccc2C)ccc1Cl	4.1µM*	?	1%	5%	?	-5%
SMILES	TDP1 cell CPT	TDP1 cell noCPT	VDR inh	TDP1 inh	PLK1 PBD block	GCN5L2 inh
Clc1ccc(-c2csc(N/N=C\c3cccnc3)n2)cc1	?	15µM*	-10%	3%	1%	-3%
CCOC(=O)N=S(N)(=O)c1ccccc1 (stereo not drawn)	-7%	-10%	10%	-3%	-5%	/
O=C(COc1ccc(F)cc1)NCC1(N2CCOCC2)CCCCC1	?	3%	6%	2%	7%	-5%
COCCNC(=O)C1(C)CCCN(C(=O)c2cccnc2SC)C1 (stereo not drawn)	-11%	0%	/	/	-3%	/
CCn1c(=N)c(S(=O)(=O)c2ccc(Cl)cc2)cc2c(=O)n3ccccc3nc21	/	/	/	0%	/	0%
CN(C)c1ccc(/C=C(\Cl)c2nc3ccccc3s2)cc1	16µM*	21µM*	-21%	-3%	-3%	0%
COc1ccc(N2CCN(c3oc(Cc4cccc5ccccc45)nc3C#N)CC2)cc1	?	6.5µM*	-8%	12%	-6%	0%
Cn1[nH]c2c(c1=O)[C@H](c1ccc(F)cc1)O[C@H](CCc1ccccc1)C2	-20%	?	/	/	19µM*	/
CC/C(C)=N\N=C\c1c(O)n(CC)c2cc(C3=NNC(=O)CC3)ccc12	10µM*	6.5µM*	-11%	12%[56.1 µM]	2%	0%
Cc1ccc(S(=O)(=O)n2c3ccc(Cl)cc3c3nc(C)sc32)cc1	?	-8%	-14%	2%	27µM*	-9%
O=C(c1ccc(F)cc1)c1ccc(-c2ccc(F)cc2)nc1	-6%	4%	16%	/	-4%	3%
COc1cc(-c2cc(C(=O)NN3CCN(C)CC3)c3ccccc3n2)cc(OC)c1OC	/	/	/	-1%	/	-15%
COc1ccc(N2CCN(CC(=O)Nc3sccc3C#N)CC2)cc1	-1%	-25%	7%	5%	-4%	-2%
O=C(Nc1ccc(Cl)c(C(F)(F)F)c1)C1CCN(S(=O)(=O)c2cccc3nonc23)CC1	13µM*	5.2µM*	-1%	5%	/	-10%
COc1ccc(C(C)(NC(C)=O)c2nc(-c3cccc(NC(C)=O)c3)cs2)cc1 (stereo not drawn)	?	?	/	/	-2%	/
Cc1ccc2c(c1)-c1c(cnn1CC(=O)Nc1ccccc1N1CCN(C)CC1)CO2	?	?	-1%	0%	-9%	-9%
Cc1cccc(C(=O)NNS(=O)(=O)c2ccc(F)cc2)c1	-21%	-16%	2%	/	-11%	-1%
